# Results from ChEMBL document CHEMBL1961873, “Compounds: GSK PKIS; Assays: Nanosyn kinase panel” (2012).
# Experiments:
# [1] = biological target: Serine/threonine-protein kinase 4 (Homo sapiens) (UniProt Q13043); conditions: at 0.1 µM
# [2] = biological target: Serine/threonine-protein kinase 4 (Homo sapiens) (UniProt Q13043); conditions: at 1 µM
# [3] = biological target: Serine/threonine-protein kinase 3 (Homo sapiens) (UniProt Q13188); conditions: at 0.1 µM
# [4] = biological target: Serine/threonine-protein kinase 3 (Homo sapiens) (UniProt Q13188); conditions: at 1 µM
# [5] = biological target: Serine/threonine-protein kinase 26 (Homo sapiens) (UniProt Q9P289); conditions: at 0.1 µM
# [6] = biological target: Serine/threonine-protein kinase 26 (Homo sapiens) (UniProt Q9P289); conditions: at 1 µM
# [7] = biological target: Serine/threonine-protein kinase PAK 1 (Homo sapiens) (UniProt Q13153); conditions: at 0.1 µM
# [8] = biological target: Serine/threonine-protein kinase PAK 1 (Homo sapiens) (UniProt Q13153); conditions: at 1 µM
# [9] = biological target: Serine/threonine-protein kinase PAK 2 (Homo sapiens) (UniProt Q13177); conditions: at 0.1 µM
# [10] = biological target: Serine/threonine-protein kinase PAK 2 (Homo sapiens) (UniProt Q13177); conditions: at 1 µM
# [11] = biological target: Serine/threonine-protein kinase PAK 3 (Homo sapiens) (UniProt O75914); conditions: at 0.1 µM
# [12] = biological target: Serine/threonine-protein kinase PAK 3 (Homo sapiens) (UniProt O75914); conditions: at 1 µM
# [13] = biological target: Serine/threonine-protein kinase PAK 5 (Homo sapiens) (UniProt Q9P286); conditions: at 0.1 µM
# [14] = biological target: Serine/threonine-protein kinase PAK 5 (Homo sapiens) (UniProt Q9P286); conditions: at 1 µM
# [15] = biological target: Serine/threonine-protein kinase PAK 6 (Homo sapiens) (UniProt Q9NQU5); conditions: at 0.1 µM
# [16] = biological target: Serine/threonine-protein kinase PAK 6 (Homo sapiens) (UniProt Q9NQU5); conditions: at 1 µM
# [17] = tested on: Tyrosine-protein kinase ABL1 (Homo sapiens), P00519 [E255K]; conditions: at 0.1 µM
# [18] = tested on: Tyrosine-protein kinase ABL1 (Homo sapiens), P00519 [E255K]; conditions: at 1 µM
# [19] = tested on: Tyrosine-protein kinase ABL1 (Homo sapiens), P00519 [H396P]; conditions: at 0.1 µM
# [20] = tested on: Tyrosine-protein kinase ABL1 (Homo sapiens), P00519 [H396P]; conditions: at 1 µM
# [21] = tested on: Tyrosine-protein kinase ABL1 (Homo sapiens), P00519 [M351T]; conditions: at 0.1 µM
# [22] = tested on: Tyrosine-protein kinase ABL1 (Homo sapiens), P00519 [M351T]; conditions: at 1 µM
# [23] = tested on: Tyrosine-protein kinase ABL1 (Homo sapiens), P00519 [Q252H]; conditions: at 0.1 µM
# [24] = tested on: Tyrosine-protein kinase ABL1 (Homo sapiens), P00519 [Q252H]; conditions: at 1 µM
# [25] = tested on: Tyrosine-protein kinase ABL1 (Homo sapiens), P00519 [T315I]; conditions: at 0.1 µM
# [26] = tested on: Tyrosine-protein kinase ABL1 (Homo sapiens), P00519 [T315I]; conditions: at 1 µM
# [27] = tested on: Tyrosine-protein kinase ABL1 (Homo sapiens), P00519 [Y253F]; conditions: at 0.1 µM
# [28] = tested on: Tyrosine-protein kinase ABL1 (Homo sapiens), P00519 [Y253F]; conditions: at 1 µM
# [29] = biological target: Tyrosine-protein kinase ABL1 (Homo sapiens) (UniProt P00519); conditions: at 0.1 µM
# [30] = biological target: Tyrosine-protein kinase ABL1 (Homo sapiens) (UniProt P00519); conditions: at 1 µM
# [31] = biological target: ALK tyrosine kinase receptor (Homo sapiens) (UniProt Q9UM73); conditions: at 0.1 µM
# [32] = biological target: ALK tyrosine kinase receptor (Homo sapiens) (UniProt Q9UM73); conditions: at 1 µM
# [33] = biological target: Tyrosine-protein kinase ABL2 (Homo sapiens) (UniProt P42684); conditions: at 0.1 µM
# [34] = biological target: Tyrosine-protein kinase ABL2 (Homo sapiens) (UniProt P42684); conditions: at 1 µM
# [35] = biological target: Tyrosine-protein kinase receptor UFO (Homo sapiens) (UniProt P30530); conditions: at 0.1 µM
# [36] = biological target: Tyrosine-protein kinase receptor UFO (Homo sapiens) (UniProt P30530); conditions: at 1 µM
# [37] = biological target: Tyrosine-protein kinase Blk (Homo sapiens) (UniProt P51451); conditions: at 0.1 µM
# [38] = biological target: Tyrosine-protein kinase Blk (Homo sapiens) (UniProt P51451); conditions: at 1 µM
# [39] = biological target: Cytoplasmic tyrosine-protein kinase BMX (Homo sapiens) (UniProt P51813); conditions: at 0.1 µM
# [40] = biological target: Cytoplasmic tyrosine-protein kinase BMX (Homo sapiens) (UniProt P51813); conditions: at 1 µM
# [41] = biological target: Protein-tyrosine kinase 6 (Homo sapiens) (UniProt Q13882); conditions: at 0.1 µM
# [42] = biological target: Protein-tyrosine kinase 6 (Homo sapiens) (UniProt Q13882); conditions: at 1 µM
# [43] = biological target: Tyrosine-protein kinase BTK (Homo sapiens) (UniProt Q06187); conditions: at 0.1 µM
# [44] = biological target: Tyrosine-protein kinase BTK (Homo sapiens) (UniProt Q06187); conditions: at 1 µM
# [45] = biological target: Tyrosine-protein kinase CSK (Homo sapiens) (UniProt P41240); conditions: at 0.1 µM
# [46] = biological target: Tyrosine-protein kinase CSK (Homo sapiens) (UniProt P41240); conditions: at 1 µM
# [47] = biological target: Discoidin domain-containing receptor 2 (Homo sapiens) (UniProt Q16832); conditions: at 0.1 µM
# [48] = biological target: Discoidin domain-containing receptor 2 (Homo sapiens) (UniProt Q16832); conditions: at 1 µM
# [49] = biological target: Epidermal growth factor receptor (Homo sapiens) (UniProt P00533); conditions: at 0.1 µM
# [50] = biological target: Epidermal growth factor receptor (Homo sapiens) (UniProt P00533); conditions: at 1 µM
# [51] = tested on: Epidermal growth factor receptor (Homo sapiens), P00533 [L858R]; conditions: at 0.1 µM
# [52] = tested on: Epidermal growth factor receptor (Homo sapiens), P00533 [L858R]; conditions: at 1 µM
# [53] = tested on: Epidermal growth factor receptor (Homo sapiens), P00533 [L861Q]; conditions: at 0.1 µM
# [54] = tested on: Epidermal growth factor receptor (Homo sapiens), P00533 [L861Q]; conditions: at 1 µM
# [55] = tested on: Epidermal growth factor receptor (Homo sapiens), P00533 [T790M]; conditions: at 0.1 µM
# [56] = tested on: Epidermal growth factor receptor (Homo sapiens), P00533 [T790M]; conditions: at 1 µM
# Sequence of Serine/threonine-protein kinase PAK 5 (Homo sapiens) (Q9P286 whole entry, looked up): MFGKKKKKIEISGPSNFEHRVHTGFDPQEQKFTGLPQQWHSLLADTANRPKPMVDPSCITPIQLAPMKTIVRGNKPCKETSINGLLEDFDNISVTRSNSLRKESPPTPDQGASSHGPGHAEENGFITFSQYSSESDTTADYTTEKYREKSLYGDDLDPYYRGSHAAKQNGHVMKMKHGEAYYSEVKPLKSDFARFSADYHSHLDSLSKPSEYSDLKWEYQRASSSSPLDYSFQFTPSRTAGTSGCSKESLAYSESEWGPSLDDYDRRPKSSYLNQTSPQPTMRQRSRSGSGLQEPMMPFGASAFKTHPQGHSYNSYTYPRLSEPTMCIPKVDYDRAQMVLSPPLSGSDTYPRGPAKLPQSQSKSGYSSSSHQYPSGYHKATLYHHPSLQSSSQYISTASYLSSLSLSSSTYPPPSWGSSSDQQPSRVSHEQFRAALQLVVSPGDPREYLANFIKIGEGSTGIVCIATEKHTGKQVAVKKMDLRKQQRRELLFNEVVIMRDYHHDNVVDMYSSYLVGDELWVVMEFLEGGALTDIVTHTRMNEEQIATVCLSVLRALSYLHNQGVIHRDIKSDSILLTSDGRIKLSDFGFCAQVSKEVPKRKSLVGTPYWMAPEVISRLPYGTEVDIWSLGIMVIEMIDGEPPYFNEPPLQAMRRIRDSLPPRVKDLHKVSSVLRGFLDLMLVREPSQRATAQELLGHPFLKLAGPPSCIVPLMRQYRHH
# Sequence of Serine/threonine-protein kinase PAK 6 (Homo sapiens) (Q9NQU5 whole entry, looked up): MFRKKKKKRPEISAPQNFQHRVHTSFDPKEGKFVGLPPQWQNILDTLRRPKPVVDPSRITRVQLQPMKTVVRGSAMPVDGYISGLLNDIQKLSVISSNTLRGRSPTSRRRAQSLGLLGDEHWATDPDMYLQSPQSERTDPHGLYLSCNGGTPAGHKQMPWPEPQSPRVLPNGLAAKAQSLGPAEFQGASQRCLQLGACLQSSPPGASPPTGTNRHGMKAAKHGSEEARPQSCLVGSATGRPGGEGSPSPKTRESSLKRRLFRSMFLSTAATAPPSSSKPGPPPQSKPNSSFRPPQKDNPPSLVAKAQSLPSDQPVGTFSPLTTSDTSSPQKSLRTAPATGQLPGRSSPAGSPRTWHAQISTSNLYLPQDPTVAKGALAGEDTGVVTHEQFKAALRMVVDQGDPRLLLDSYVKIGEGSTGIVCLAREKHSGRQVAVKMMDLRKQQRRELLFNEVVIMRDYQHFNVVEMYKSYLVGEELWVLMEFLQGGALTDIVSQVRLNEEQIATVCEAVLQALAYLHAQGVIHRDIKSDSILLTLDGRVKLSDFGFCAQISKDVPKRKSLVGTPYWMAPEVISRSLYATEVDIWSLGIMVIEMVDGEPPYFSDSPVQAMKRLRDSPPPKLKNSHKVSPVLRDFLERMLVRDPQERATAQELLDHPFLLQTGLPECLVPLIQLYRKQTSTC
# Sequence of Serine/threonine-protein kinase PAK 3 (Homo sapiens) (O75914 whole entry, looked up): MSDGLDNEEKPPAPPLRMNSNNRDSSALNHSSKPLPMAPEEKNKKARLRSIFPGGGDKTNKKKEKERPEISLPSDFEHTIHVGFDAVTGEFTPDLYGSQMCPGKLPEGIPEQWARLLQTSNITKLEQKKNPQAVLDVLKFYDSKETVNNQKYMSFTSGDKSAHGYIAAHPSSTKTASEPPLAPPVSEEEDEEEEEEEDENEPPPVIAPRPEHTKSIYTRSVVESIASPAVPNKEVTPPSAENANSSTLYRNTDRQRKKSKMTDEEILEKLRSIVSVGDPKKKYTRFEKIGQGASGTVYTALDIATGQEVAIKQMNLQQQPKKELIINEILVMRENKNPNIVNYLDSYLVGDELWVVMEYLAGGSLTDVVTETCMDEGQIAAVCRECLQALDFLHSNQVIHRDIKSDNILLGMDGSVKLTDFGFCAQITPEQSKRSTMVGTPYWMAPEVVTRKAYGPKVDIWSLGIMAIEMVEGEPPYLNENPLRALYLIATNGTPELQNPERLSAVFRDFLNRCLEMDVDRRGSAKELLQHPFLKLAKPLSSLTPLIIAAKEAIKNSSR
# Sequence of Tyrosine-protein kinase receptor UFO (Homo sapiens) (P30530 whole entry): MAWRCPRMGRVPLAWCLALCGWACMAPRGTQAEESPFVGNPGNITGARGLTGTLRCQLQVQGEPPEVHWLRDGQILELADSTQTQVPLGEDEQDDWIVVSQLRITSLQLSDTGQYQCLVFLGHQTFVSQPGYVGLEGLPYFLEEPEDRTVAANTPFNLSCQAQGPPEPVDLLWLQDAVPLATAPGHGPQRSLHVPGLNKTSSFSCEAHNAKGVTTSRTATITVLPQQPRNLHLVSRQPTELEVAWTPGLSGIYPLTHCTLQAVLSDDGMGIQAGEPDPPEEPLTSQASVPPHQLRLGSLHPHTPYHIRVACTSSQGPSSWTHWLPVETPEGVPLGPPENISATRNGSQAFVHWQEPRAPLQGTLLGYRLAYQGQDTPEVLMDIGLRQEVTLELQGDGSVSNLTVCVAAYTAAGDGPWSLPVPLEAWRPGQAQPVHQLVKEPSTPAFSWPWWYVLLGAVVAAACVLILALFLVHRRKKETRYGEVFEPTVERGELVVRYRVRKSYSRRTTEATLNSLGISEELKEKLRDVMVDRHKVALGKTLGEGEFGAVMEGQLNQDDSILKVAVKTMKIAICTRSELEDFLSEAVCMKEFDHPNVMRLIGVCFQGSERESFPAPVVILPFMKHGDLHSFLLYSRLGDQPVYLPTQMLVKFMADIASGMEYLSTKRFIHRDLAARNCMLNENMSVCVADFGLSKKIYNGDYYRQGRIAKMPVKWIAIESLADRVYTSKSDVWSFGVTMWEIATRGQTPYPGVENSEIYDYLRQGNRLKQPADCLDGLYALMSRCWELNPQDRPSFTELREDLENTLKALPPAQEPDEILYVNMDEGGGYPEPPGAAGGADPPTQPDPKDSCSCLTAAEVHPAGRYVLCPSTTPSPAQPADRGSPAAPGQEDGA
# Sequence of Serine/threonine-protein kinase 26 (Homo sapiens) (Q9P289 2-416 limits assumed): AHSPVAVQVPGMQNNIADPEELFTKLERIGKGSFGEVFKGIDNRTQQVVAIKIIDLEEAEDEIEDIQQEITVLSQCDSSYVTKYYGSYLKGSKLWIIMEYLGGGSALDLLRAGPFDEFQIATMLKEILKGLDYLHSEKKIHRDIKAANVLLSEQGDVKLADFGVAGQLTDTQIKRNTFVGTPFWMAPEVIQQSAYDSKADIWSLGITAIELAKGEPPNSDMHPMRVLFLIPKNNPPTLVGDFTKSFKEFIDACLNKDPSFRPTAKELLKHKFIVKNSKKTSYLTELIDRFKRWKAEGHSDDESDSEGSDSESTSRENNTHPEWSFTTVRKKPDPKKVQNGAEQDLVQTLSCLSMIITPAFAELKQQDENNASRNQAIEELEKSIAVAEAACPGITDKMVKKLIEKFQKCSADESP
# Sequence of Tyrosine-protein kinase CSK (Homo sapiens) (P41240 2-450 limits assumed): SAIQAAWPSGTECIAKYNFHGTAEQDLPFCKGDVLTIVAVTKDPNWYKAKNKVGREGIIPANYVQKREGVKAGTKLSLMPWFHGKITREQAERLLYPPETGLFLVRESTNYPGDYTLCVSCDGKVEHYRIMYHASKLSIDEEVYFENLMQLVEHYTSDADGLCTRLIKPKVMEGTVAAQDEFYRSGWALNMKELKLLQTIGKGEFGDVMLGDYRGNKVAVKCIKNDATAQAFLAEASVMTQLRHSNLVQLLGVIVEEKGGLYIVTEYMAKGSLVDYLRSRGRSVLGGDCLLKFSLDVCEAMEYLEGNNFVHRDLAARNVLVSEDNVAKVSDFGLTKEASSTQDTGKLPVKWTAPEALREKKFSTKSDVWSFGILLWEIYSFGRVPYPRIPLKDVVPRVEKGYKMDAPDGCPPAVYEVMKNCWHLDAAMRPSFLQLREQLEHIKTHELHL
# Sequence of Tyrosine-protein kinase Blk (Homo sapiens) (P51451 2-505 limits assumed): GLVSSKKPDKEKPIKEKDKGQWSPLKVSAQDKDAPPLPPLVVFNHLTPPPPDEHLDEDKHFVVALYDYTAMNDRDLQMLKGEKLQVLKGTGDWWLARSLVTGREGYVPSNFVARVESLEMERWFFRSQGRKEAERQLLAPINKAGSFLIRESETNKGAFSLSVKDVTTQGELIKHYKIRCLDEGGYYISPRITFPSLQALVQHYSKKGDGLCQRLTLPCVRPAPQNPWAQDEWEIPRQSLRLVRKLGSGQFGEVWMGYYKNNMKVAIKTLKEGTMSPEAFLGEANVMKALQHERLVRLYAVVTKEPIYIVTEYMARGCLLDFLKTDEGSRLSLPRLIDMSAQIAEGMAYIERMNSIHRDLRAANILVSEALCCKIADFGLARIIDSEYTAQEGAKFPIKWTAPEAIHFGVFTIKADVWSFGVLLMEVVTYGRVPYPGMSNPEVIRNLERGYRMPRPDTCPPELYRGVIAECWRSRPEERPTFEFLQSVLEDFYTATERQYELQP
# Sequence of Protein-tyrosine kinase 6 (Homo sapiens) (Q13882 whole entry, looked up): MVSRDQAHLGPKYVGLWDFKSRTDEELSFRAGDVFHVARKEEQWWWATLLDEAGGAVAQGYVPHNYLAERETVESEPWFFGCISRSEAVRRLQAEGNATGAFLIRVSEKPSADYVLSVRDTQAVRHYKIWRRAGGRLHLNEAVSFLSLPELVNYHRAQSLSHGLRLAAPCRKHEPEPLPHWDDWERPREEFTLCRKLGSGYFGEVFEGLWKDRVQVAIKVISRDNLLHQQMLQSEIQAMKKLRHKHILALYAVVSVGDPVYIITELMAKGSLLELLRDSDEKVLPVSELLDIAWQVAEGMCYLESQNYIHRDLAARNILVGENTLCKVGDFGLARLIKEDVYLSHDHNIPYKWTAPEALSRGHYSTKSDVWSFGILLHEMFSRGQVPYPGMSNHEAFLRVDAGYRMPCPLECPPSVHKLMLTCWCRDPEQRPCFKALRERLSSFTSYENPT
smiles,measurement,setting,value
CNC(=O)Oc1cc(C)c(/C=C/c2cncc(C(=O)NC)c2)c(C)c1,inhibition,[1],4.28%
same,inhibition,[2],7.77%
same,inhibition,[3],4.88%
same,inhibition,[4],4.5%
same,inhibition,[5],-0.01%
same,inhibition,[6],-0.02%
same,inhibition,[7],3.48%
same,inhibition,[8],5.41%
same,inhibition,[9],1.99%
same,inhibition,[10],1.98%
same,inhibition,[11],1.98%
same,inhibition,[12],3.68%
same,inhibition,[13],-4.59%
same,inhibition,[14],-1.52%
same,inhibition,[15],5.83%
same,inhibition,[16],-0.24%
same,inhibition,[17],7.72%
same,inhibition,[18],50.5%
same,inhibition,[19],17.9%
same,inhibition,[20],66.5%
same,inhibition,[21],18.4%
same,inhibition,[22],65%
same,inhibition,[23],14.5%
same,inhibition,[24],58.6%
same,inhibition,[25],1.76%
same,inhibition,[26],3.56%
same,inhibition,[27],23%
same,inhibition,[28],69.2%
same,inhibition,[29],12.9%
same,inhibition,[30],55.8%
same,inhibition,[31],2.46%
same,inhibition,[32],14.2%
same,inhibition,[33],9.35%
same,inhibition,[34],64.3%
same,inhibition,[35],-1.68%
same,inhibition,[36],1.31%
same,inhibition,[37],2.38%
same,inhibition,[38],17.7%
same,inhibition,[39],6.61%
same,inhibition,[40],48.2%
same,inhibition,[41],17.1%
same,inhibition,[42],66.2%
same,inhibition,[43],3.71%
same,inhibition,[44],7.17%
same,inhibition,[45],7.8%
same,inhibition,[46],23%
same,inhibition,[47],1.69%
same,inhibition,[48],4.31%
same,inhibition,[49],1.01%
same,inhibition,[50],3.7%
same,inhibition,[51],1.37%
same,inhibition,[52],18.1%
same,inhibition,[53],1.07%
same,inhibition,[54],2.38%
same,inhibition,[55],0.88%
same,inhibition,[56],0.02%
